# Experimental data published in PubChem BioAssay AID651820 (National Center for Advancing Translational Sciences (NCATS), 2012).
# Out of some 340,000 compounds screened, about 12,000 (3.5%) were called active. Not shown: some 18% with an inconclusive outcome. Calls come from the whole dose curve; as a rule, active = well fitted inhibition curve with a large enough effect; inconclusive = small, poorly fitted or top-dose-only effect, or another doubt; inactive = no such curve, though single readings can be large or run the other way. What follows is part of a selection rich in actives, with near analogues and random picks from the rest.
# Assay: qHTS Assay for Inhibitors of Hepatitis C Virus (HCV)
# Settings: Huh7.5.1 HCVcc-Cre infection, luciferase reporter, 44 h; series mostly up to 41.8 µM; activity change, negative = inhibition: at the top concentration
# How it was run: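 HCVcc-Cre virus at an moi near 0.5 was added right after compound to cells cultured 4 h from seeding (1,000 cells/well). Luciferase activity was determined 44 h later, 15 min after substrate addition at RT.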
# % is set by controls: 0 for no effect and ±100 for the full control effect; potency is the fitted concentration of half-maximal effect.
Compound,"activity change, negative = inhibition",Potency
C(#CCN1CCOCC1)CCCN1CCOCC1,2.92% (inactive),
CC(C)(C)c1nnc2sc(SCC(O)=C(C#N)c3nc4ccccc4[nH]3)nn2c1=O,-8.95% (inactive),
O=C(COc1ccccc1F)NNC(=O)c1cc(Br)ccc1Cl,15.1% (inactive),
Cn1c2c(c(=O)n(C)c1=O)CN(Cc1ccco1)CN2,29.8% (inactive),
O=S(=O)(O)c1cc2onnc2c2ccccc12,8.72% (inactive),
COc1ccccc1CNC(=O)CCCN1C(=O)NC2(CCCC2)C1=O,3.98% (inactive),
O=C(Cc1ccccc1)n1nc(-c2ccccc2)nc1NCc1ccco1,6.35% (inactive),
COc1ccc2nc(N3C(=O)C(O)=C(C(=O)c4ccco4)C3c3ccco3)sc2c1 (centres undefined),0.823% (inactive),
Cc1cc(Nc2ccc(N3CCOCC3)cc2)c2cccc(C)c2n1,-9.69% (inactive),
C=CC[C@@H](CC(=O)N[C@@H](CO)Cc1ccccc1)C(=O)N[C@H](COC(=O)[C@H](CC=C)CC(=O)OC(C)(C)C)Cc1ccccc1,22.3% (inactive),
S=c1[nH]c2ccccc2c2ccccc12,,11.2 µM (active)
CCc1cc2c(NC3CCCC3)ncnc2s1,,10 µM (active)
Cc1[nH]c(=O)c(C(=O)/C=C/c2ccccc2)c2c1CCCC2,,14.1 µM (active)
CCN1C(=O)[C@H]2[C@@H](c3ccc(C)cc3)N3C(=O)N(c4cccc(Br)c4)C(=O)[C@@]3(CC)[C@H]2C1=O,-6.7% (inactive),
COc1ccc(/C=C/C(=O)OCC(=O)N2CCN(S(=O)(=O)c3ccc(C)cc3C)CC2)cc1OC,0.143% (inactive),
O=C(O)C1C2C=CC(O2)C1C(=O)Nc1ccccn1 (centres undefined),21% (inactive),
O=C(COc1ccc([N+](=O)[O-])cc1)Nc1ccc(N2CCCC2)cc1,2.94% (inactive),
Cc1ccc(C(=O)Nc2ncccc2C)cc1S(=O)(=O)N1CCOCC1,11% (inactive),
Cc1cccc(NC(=O)Nc2cccc(Oc3c(F)c(F)c(F)c(F)c3F)c2)c1,,11.2 µM (active)
O=C(CN1CCN(c2ccccn2)CC1)Nc1ccc(Br)cc1,3.8% (inactive),
O=C(Nc1ccon1)c1sc2ccccc2c1Cl,-6.93% (inactive),
COc1ccc(OCC(=O)Nc2ccc(NC(=O)c3ccco3)c(C)c2)cc1,9.3% (inactive),

Compound,"activity change, negative = inhibition",Potency
CCOC(=O)N1CCN(Cc2nc3cc(NC(C)=O)ccc3n2C)CC1,10.3% (inactive),
CCCCNc1nc2c(c(=O)[nH]c(=O)n2C)n1CCOc1ccccc1,-4.32% (inactive),
COc1ccccc1CNC(=O)COC(=O)c1cccs1,4.7% (inactive),
COc1ccc(CCNc2ncnc3c2nnn3Cc2ccccc2)cc1,-8.73% (inactive),
CN(C)C(=O)CCc1ccc2c3c([nH]c2c1)[C@]1(CCc2ccccc2)[C@@H](C(=O)N2CCCCC2)C[C@H](CC(=O)NCCC2=CCCCC2)C(=O)N1CC3,12.1% (inactive),
CC(C)Oc1ccc(C(=O)NCC(=O)Nc2ccc3c(c2)CCC3)cc1,17.9% (inactive),
COc1ccc(C(=O)CSc2nnc(-c3ccco3)o2)cc1,-11.4% (inactive),
NC(=O)C1(Nc2ccc([N+](=O)[O-])cc2)CCCC1,-3% (inactive),
CCOc1ccc(/C=C(/C#N)c2nnc(N3CCOCC3)n2-c2ccccc2)cc1OC,2.12% (inactive),
COc1ccc(S(=O)(=O)N2CCOC23CCN(S(=O)(=O)c2ccc([N+](=O)[O-])cc2)CC3)cc1,-26.6% (inactive),
CCOC(=O)c1c(-c2ccccc2)oc2ccc(OC(=O)N(C)C)cc12,,10 µM (active)
Cn1c(=O)c(Sc2ccc(Cl)cc2)c(O)c2ccccc21,10.3% (inactive),
CN(C)c1ccc(-n2cccc2/C=C2/SC(=Nc3ccc(F)cc3)NC2=O)cc1,-22% (inactive),
Cc1ccc(S(=O)(=O)N2CC(O)C[C@H]2C(=O)OCC(=O)Nc2ccc(N3CCOCC3)cc2)cc1C (some centres undefined),-0.0858% (inactive),
Cc1nn(Cc2ccccc2)c(C)c1C(=O)N1CCN(CC(=O)Nc2ccccc2Cl)CC1,-5.14% (inactive),
CNC[C@@H]1Oc2c(NS(C)(=O)=O)cccc2C(=O)N([C@@H](C)CO)C[C@H]1C,12.2% (inactive),
CC(=O)Nc1ccc(S(=O)(=O)N2CCN(S(=O)(=O)c3cccs3)CC2)cc1,8% (inactive),
CC(C)(C)OC(=O)NNc1c2ccccc2nc2ccccc12,,2.82 µM (active)
CCN(CC)S(=O)(=O)c1ccc2nc(COC(=O)c3n[nH]c4ccccc34)[nH]c2c1,,12.6 µM (active)
CN1CCC(N(C)S(=O)(=O)c2ccc(NC(=O)c3cccc(C#N)c3)cc2)CC1,-4.18% (inactive),
COC(=O)C1=C(c2cc3ccccc3o2)C[C@@H]2CC[C@H]1N2C(=O)NC1CCCCC1,,7.94 µM (active)
CCOc1ccc(C(C)NC(=O)CN2C(=O)NC3(CCCCC3)C2=O)cc1OCC (centres undefined),-0.805% (inactive),

Compound,"activity change, negative = inhibition",Potency
Cn1cc(/C=C/c2nc3ccccc3c(=O)n2-c2cccc([N+](=O)[O-])c2)c2ccccc21,1.56% (inactive),
CC(=O)Oc1cc2c(C(=O)NCCN3CCOCC3)c(C)oc2c2ccccc12,,10 µM (active)
O=C(O)CSCC(=O)Nc1cccc(C(F)(F)F)c1,5.73% (inactive),
Cc1ccc(S(=O)(=O)N(Cc2cccc([N+](=O)[O-])c2)C(=O)N2CCN(C)CC2)cc1,0.369% (inactive),
COCCCNC(=O)/C=C/c1ccc(OCc2c(F)cccc2Cl)cc1,-5.61% (inactive),
CCN(CC(=O)NC(C)C)C(=O)c1cc(S(=O)(=O)N2CCCCC2)ccc1N1CCCCC1,26.8% (inactive),
CCN(CC)C(=O)CN(c1cccc([N+](=O)[O-])c1)S(=O)(=O)c1ccccc1,-6.32% (inactive),
CCOC(=O)c1[nH]c2c(c1-c1ccccc1)C(=O)CC(c1ccc(Cl)cc1)C2 (centres undefined),11.8% (inactive),
CC(C)(CNC(=O)Cc1ccc(Cl)cc1Cl)N1CCOCC1,8.66% (inactive),
O=C(CSc1nc2ccccc2c(=O)n1-c1ccc(F)cc1)NC1CC1,-11.8% (inactive),
COc1ccc(C2NCCCC2c2ccccc2)cc1 (centres undefined),1.92% (inactive),
COC(C[C@@H]1O[C@@H]1C(=O)[C@H](C)OCc1ccccc1)OC,18.8% (inactive),
COC(=O)[C@]1(C)N[C@H](c2ccc(-c3ccc(Cl)c(Cl)c3)cc2)[C@@H]2C(=O)N(C)C(=O)[C@@H]21,-8.54% (inactive),
CC(=O)N1c2ccc(S(=O)(=O)N3CCCC(C(=O)NCc4ccc(Cl)cc4)C3)cc2CC1C (centres undefined),,5.62 µM (active)
Cc1cc(Cl)ccc1OCCCC(=O)NCc1ccncc1,-2.45% (inactive),
Cc1cc(C)cc(NC(=O)CN2C(=O)c3ccccc3C2=O)c1,-14.1% (inactive),
O=C(NCCSc1ncc(-c2ccccc2)[nH]1)c1ccco1,-7.56% [at 8.37 µM] (inactive),
O=C(NCCCN1CCOCC1)c1cc(-c2cccc(O)c2)on1,11.8% (inactive),
Cc1ccc(S(=O)(=O)N(C)c2ccc(OCC(=O)OCC(=O)N(CC#N)c3ccccc3)cc2)cc1,17.5% (inactive),
OC(CN=c1sc2ccccc2n1CC(O)COc1ccccc1)COc1ccccc1 (centres undefined),,11.2 µM (active)
